CRFR2-BP ag = CRF-BP/CRF-R2 complex agonism; HEK293 CRF-R2/CRF-BP, calcium dye fluorescence (FLIPR); percent of saturating CRF peptide response; activation, % at 13.2 µM; actives 0.46% (n = 350,000);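 active = activation of at least 50%, plus an integration ratio under a set limit after plate pattern correction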;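 also: plate controls were neutral control wells without compound for no effect and CRF at EC100 for full effect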
H9c2 protect = modulators protecting cardiomyocytes from myocardial damage; H9c2 cardiomyocytes, H2O2 injury protection, ATPLite, 2 h; protection from H2O2 cell death, % at 20 µM; actives 0.63% (n = 360,000);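 active = compounds giving at least 50% protection of heart cells from peroxide-induced death in the single-dose screen, raw or plate-pattern-corrected value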;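 also: 0% = DMSO wells with peroxide and 100% = DMSO wells without peroxide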
H9c2 TAG inh = triacylglycerol accumulation inhibition. H9c2 cells, Nile Red lipid (TAG) fluorescence; cells loaded with 200 µM oleic acid. inhibition, % at 12.5 µM. actives 0.66% (n = 230,000);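 active = pattern-corrected inhibition of lipid staining of at least 50% with the nuclear-stain viability signal not falling by more than 50%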;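 also: 0% = DMSO wells and 100% = triacsin C control wells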
SKN-1 inh = C. elegans SKN-1 inhibition | C. elegans VP596 Pgst-4::GFP/RFP ratio, acrylamide-induced, 24 h | inhibition, % at 21.8 µM | actives 0.49% (n = 360,000) | AID 624304;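 active = interference check ratio from 0.5 to 1.5 plus GFP to RFP signal ratio inhibition reaching or exceeding a fixed threshold, cut at about 30% in these data, passing the limit was not always enough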
CRFBP-R2 block = blocks CRF-induced signaling of the CRF-BP/CRF-R2 complex; HEK293 CRF-R2/CRF-BP, CRF-induced calcium fluorescence; inhibition, % at 11.8 µM; actives 0.59% (n = 350,000);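 active = inhibition of the ligand-induced calcium signal above about 50% at the single tested concentration, limit read from the data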
iPSC survival up = hiPSC single-cell survival enhancement. ATPlite luminescence; 100% = ROCK inhibitor wells, 0% = DMSO. survival enhancement, % at 20 µM. actives 0.044% (n = 360,000); in the data active = survival enhancement above about 18%;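 also: cells exposed to compounds for 16 hours before the ATP read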
The depositor's hits bear a star; x = no result given. Shown are actives, neighbours in structure and some others; about 2.5% of the full set was active somewhere.

SMILES	CRFR2-BP ag	H9c2 protect	H9c2 TAG inh	SKN-1 inh	CRFBP-R2 block	iPSC survival up
CC(C)Cn1c(CN2C(=O)c3ccccc3C2=O)nc2ccccc2c1=O	3.8	-2.0	-19.0	-30.5	-15.5	3.4
Cc1ccsc1/C=N\NC(=O)CCc1c(C)n[nH]c1C	4.5	-3.7	1.2	7.3	52.1*	-0.1
CCOc1ccc(-n2c(SCC(=O)NCc3ccco3)nc3c([nH]c4ccccc43)c2=O)cc1	0.3	22.9	x	9.6	78.0*	1.0
Cc1cccc(C)c1OCc1cc(C(=O)N2CCN(C3CCCC3)CC2)no1	-0.7	-5.2	-5.7	49.7*	-4.1	-0.4
O=c1c2ccccc2sc2ccccc12	-2.2	-2.0	3.0	43.4*	-13.7	4.2
N#Cc1ccc(S(=O)(=O)N2CCN(C(=O)[C@@H]3CCCN3C(=O)c3cccs3)CC2)cc1	-0.2	1.8	-3.2	2.4	78.9*	-0.4
CC1CCN(c2ccc3c(c2)S(=O)(=O)c2cccc(C(=O)NCc4ccc(F)cc4)c2C3=O)CC1	85.4*	3.3	-13.1	29.4	-33.8	-3.9
O=C(/C=C/Nc1ccc(F)cc1Br)c1ccccc1	-0.8	-18.9	2.0	37.0*	16.1	-2.9
Cc1ccc(N2CCN(C(=O)CN3C(=O)c4ccccc4C3=O)CC2)cc1	0.1	-3.7	2.4	12.8	55.7*	-0.9
CC1CC(C)CN(C(CCc2ccccc2)C(=O)NC2CCCCC2)C1 (stereo unspecified)	x	-3.4	x	5.2	x	-1.7
CCCCC[C@@H](C)N1C[C@H](COCc2ccccc2)Oc2cc(N3CCC[C@H]3C(N)=O)ccc2S1(=O)=O	x	x	x	15.2	x	1.2
COc1ccc(-c2cc(C(F)F)n3ncc(C(=O)N4CCc5ccccc54)c3n2)cc1	2.7	2.9	x	-8.9	-6.5	-4.7
O=C1CCCC2=C1C1(CCCCC1)N=C(Nc1nc3ccccc3o1)N2	1.5	-10.5	13.8	6.4	-8.9	1.5
Oc1cccc(/C=N/N=C/c2cccc(O)c2O)c1O	1.3	-8.7	x	-12.0	-28.1	0.0
CC(C(=O)O)N1C(=O)/C(=C/c2cccn2C)SC1=S (stereo unspecified)	6.3	6.3	x	15.8	21.5	-1.6
CCOC(=O)C1CCN(C(=O)c2ccc3c(=O)n4nc(Nc5ccccc5OC)sc4nc3c2)CC1	-1.1	70.9*	11.5	-1.9	7.6	-0.7
COc1cc(CCCN2CCNC[C@H]2Cc2ccc(O)cc2)cc(OC)c1OC	-1.6	2.0	-9.1	14.3	1.9	1.2
Cc1ccc(S(=O)(=O)N2CCCCC2)cc1NC(=O)Cn1ncc(Cl)c(Cl)c1=O	-0.2	-22.3	48.1	0.8	-8.8	-5.3
COc1cc(NC(=O)c2c(OC)cccc2OC)ccc1NC(=O)c1cc2ccccc2o1	0.2	54.0*	x	2.0	1.6	-0.8
COc1ccc(Cl)cc1-c1cc(C(=O)NCc2cccs2)[nH]n1	x	3.1	1.2	12.3	x	-1.5
COc1ccc(COc2cc(-c3cccc(OC)c3)nc3ccc(NC(=O)c4cccnc4)cc23)cc1	3.5	91.2*	16.2	6.0	-4.7	-2.4
CCCCNC(=O)CCn1c(=O)c2ccccc2n(Cc2ccccc2C)c1=O	-2.2	0.4	x	6.1	64.9*	0.4
CCOc1ccc(C(=O)c2cccs2)cc1	-0.8	-12.8	-10.8	13.0	50.8*	-0.4
CC(=O)Nc1ccc(SCCCC(=O)c2ccccc2)cc1	-2.2	-2.8	x	-21.9	13.3	1.2
Cc1c(C(=O)NCc2ccc(C(C)C)cc2)sc(=O)n1Cc1ccc(S(=O)(=O)N(C)C)cc1	x	-8.8	-48.1	-11.6	x	-1.0
SMILES	CRFR2-BP ag	H9c2 protect	H9c2 TAG inh	SKN-1 inh	CRFBP-R2 block	iPSC survival up
COc1ccc2[nH]c(=O)c(CN(Cc3nnnn3Cc3ccccc3)CC3CCCO3)cc2c1 (stereo unspecified)	0.6	66.8*	x	-2.1	-34.5	0.5
COc1ccc(CN(C(=O)c2ccc(C)cc2)C2CCS(=O)(=O)C2)cc1 (stereo unspecified)	0.5	5.8	x	5.2	63.7*	0.0
COc1cc2c(cc1[N+](=O)[O-])-c1ccc([N+](=O)[O-])cc1C2	x	-7.3	8.4	20.2	x	-1.7
O=C(Nc1c2c(nc3c1CCC3)CCCC2)c1ccccn1	-3.3	1.8	-8.4	1.0	29.7	-0.5
O=C(NCc1ccc(F)cc1)c1cccc2c1C(=O)c1ccc(N3CCC(Cc4ccccc4)CC3)cc1S2(=O)=O	125.9*	-1.3	-28.9	-4.6	-51.4	-0.4
CCC(c1nnnn1-c1ccc2c(c1)OCCO2)N1CCN(C(C)=O)CC1 (stereo unspecified)	x	x	x	0.4	x	0.2
Clc1ccc(C#Cc2cccnc2)cc1	-1.0	-1.9	-12.1	74.7*	1.6	0.3
O=C(NCc1cccc(Cl)c1)c1ccc(S(=O)(=O)N2CCCCC2)cc1	-1.5	-3.3	-11.8	11.2	12.1	-0.1
N#C/C(=C\c1ccc(-c2ccccc2)o1)C(=O)Nn1cnnc1	-0.1	-2.4	-1.2	51.0*	-6.8	0.2
CCC(=O)Oc1ccc2c(C)cc(=O)oc2c1C	4.3	58.8*	-14.1	11.9	-6.5	1.8
O=c1c(-c2ccc(Br)cc2)coc2c(CN3CCOCC3)c(O)ccc12	-0.6	-4.3	-3.3	35.2*	-17.7	-1.4
O=C(Cc1ccccc1[N+](=O)[O-])NCc1ccco1	1.5	1.6	-6.5	1.9	9.7	3.6
CSc1ccc(Cn2c(C)c(C(=O)NCc3cccs3)sc2=O)cc1	x	3.4	-8.9	-19.9	x	-1.1
CC(=O)Nc1cccc(-c2cc(NC(C)=O)c3ncc(-c4cccc(C(C)=O)c4)n3c2)c1	x	59.3*	5.5	9.3	x	-1.7
CCN1CCN(c2ncnc3c2c(-c2ccccc2)cn3-c2ccc(F)cc2)CC1	-0.1	11.8	-0.5	51.6*	-10.1	-0.5
Cc1ccc(C(C#N)c2ccc3c(C(F)(F)F)cc(C(F)(F)F)nc3n2)cc1 (stereo unspecified)	-2.4	-32.1	23.3	43.8*	-23.0	-3.4
CCOC(=O)c1ccc(CNC(=O)Cn2nnc(-c3ccccc3F)n2)o1	-0.8	-2.8	-0.3	2.3	9.0	-0.5
CC(C)N1CCc2c(sc(NC(=O)c3cc4cc([N+](=O)[O-])ccc4s3)c2C(N)=O)C1	133.6*	-26.0	5.3	12.2	-137.0	-5.1
N/C(=N\OC(=O)c1ccc(Cl)cc1Cl)c1cccnc1	-0.4	-29.3	x	53.8*	-12.3	-4.7
O=C1C=CC(=O)c2c(O)c(N3CCN(CCO)CC3)c(Cl)c(O)c21	3.7	-15.4	100.2*	32.1	10.8	1.5
O=C1OC(Nc2cc(Br)cc3cccnc23)c2ccccc21 (stereo unspecified)	-1.2	-13.3	x	29.0	17.6	-0.4
CC(/C=N/N1CCN(c2ccccn2)CC1)=C\c1ccccc1	1.9	-3.0	x	66.8*	1.5	-2.5
COc1ccc(NC(=O)N2CCCc3ccccc32)c(OC)c1	-1.8	2.1	-2.2	-4.6	22.0	0.7
